Test results reported in ChEMBL document CHEMBL3988442, “University of Dundee, Small-Polar-MMV Screening Library” (2021).
In all, about 48,000 compounds went through this assay and about 13,000 (27%) showed an effect of 50% or more. Some of the results follow.

System: Wolbachia pipientis
Test: Anti-Wolbachia Cell-Based Screen
Type: functional
Parameters: scale not given: in the data most compounds retested in dose-response had high values
Details: 5 µM

Row | SMILES | Percent Effect [%]
1 | Cc1ccc(C(=O)N2CCCN(Cc3cscn3)CC2)o1 | 108
2 | Cc1nc(CCNC(=O)NCc2cccc(N(C)C)n2)cs1 | 98.24
3 | CC(C)NC(=O)CN1CCN(CC2CCOc3ccccc3C2)CC1 (centres undefined) | -2.637
4 | CCCN(CC)C(=O)c1nc2c(n1C)CCN(Cc1ccccc1)C2 | -8.908
5 | O=C(C1CCC2(CCN(CC3CCOCC3)CC2)O1)N1CCCC1.O=C(O)C(F)(F)F (centres undefined) | -34.36
6 | CNC(=O)CN(C)C(=O)c1ccc(-c2nc(C)cs2)cc1 | 115.5
7 | Cc1cccc(CC(=O)Nc2cccnc2N2CCC(CO)CC2)c1 | -12.05
8 | CC(c1ccco1)N(C(=O)c1cc2c([nH]c1=O)CCCC2=O)C1CC1 (centres undefined) | -5.594
9 | Cc1ccsc1CN1CC[C@H]2OCC[C@@]2(C(=O)N2CCCO2)C1.O=C(O)C(F)(F)F | 103.7
10 | CCC(C)(NCC(=O)OC)c1nc(C)cs1 (centres undefined) | 4.251
11 | COCCn1c2c(ccc1=O)CCN(C(=O)Cc1ccsc1)CC2 | 97.29
12 | CC(c1ccccc1Cl)N(C(=O)CSCC(N)=O)C1CC1 (centres undefined) | -12.69
13 | Cc1ncccc1NC(=O)[C@H]1C[C@@H]2CCN(Cc3ccsc3)C[C@H]2O1.O=C(O)C(F)(F)F.O=C(O)C(F)(F)F | -7.023
14 | Cc1cccc(N2CCCC2c2nc(C)ncc2CN(C)C)n1 (centres undefined) | 143.5
15 | Cc1cc(C(=O)N2CCC3(CCCN(CC4CC4)C3=O)C2)c(C)n1C (centres undefined) | -3.042
16 | COc1cc2c(cc1-c1nc3c(cnn3C)[nH]1)OCO2 | 9.432
17 | CC(C)CCS(=O)(=O)CC(=O)N1CCCC1c1cnn(C)c1 (centres undefined) | 5.656
18 | Cc1noc2nc(C3CCCN(Cc4cccnc4)C3)cc(C(F)F)c12 (centres undefined) | 110
19 | COCC(=O)NCc1cc(=O)n2c(n1)CN(Cc1ccccc1)CCC2.O=C(O)C(F)(F)F | 93.29
20 | Cc1nc(C2CCCN2C(=O)CCCn2cncn2)no1 (centres undefined) | 100.4
21 | Cn1nccc1-c1cnc2n1CCNC21CCN(C(=O)C2(C)CC2)CC1 | 92.03
22 | NC(=O)N1CCc2ncc(CNC(=O)CC3CC3)n2CC1 | 111.4
23 | CCc1nc(CN2CCOC(Cn3nc(C)nc3C)C2)no1 (centres undefined) | 5.512
24 | OCCC1CN(C2CCC2)CCN1C1CCCC1 (centres undefined) | 7.142
25 | O=C(NCCC1CCCCO1)c1cc(COc2ccccc2F)[nH]n1 (centres undefined) | 0.1687
26 | CC(N(C)Cc1nc2c(cnn2C)c(=O)[nH]1)C(C)(C)C (centres undefined) | 1.899

Row | SMILES | Percent Effect [%]
27 | Cc1cnc(C(=O)N2CCC3(CCN(Cc4ccccn4)C3=O)C2)cn1.O=C(O)C(F)(F)F (centres undefined) | 102.4
28 | CC(Cn1ccnc1)NC(=O)C1(c2ccc(F)cc2)CC1 (centres undefined) | 6.075
29 | CCOCC1CN(C(=O)c2cccs2)Cc2nn(C)cc21 (centres undefined) | -4.192
30 | COc1cc(C)cc(C(C(=O)O)N(C)Cc2ccncc2C)c1OC (centres undefined) | 4.518
31 | Cc1ccc(CN2CC(C(=O)Nc3ccccc3)C3(CCOCC3)C2)o1.O=C(O)C(F)(F)F (centres undefined) | 17.76
32 | COc1ccc(CN(C)[C@@H]2CN(C(=O)c3cncs3)C[C@H]2O)cc1 | 107.9
33 | CCCNC(=O)COc1cc(C)c2c(C)nn(-c3ccccc3)c2n1 | 102.4
34 | Cc1ccc(N2CCC(C(O)c3cccs3)CC2)nn1 (centres undefined) | 12.98
35 | COC(=O)N1CCC(Nc2cccc(F)c2C(C)=O)C1 (centres undefined) | 18.09
36 | Cc1nc(CN2C(=O)CC[C@@H]3[C@H]2CCN3C(=O)C2CCOCC2)cs1 | -12.01
37 | COC(=O)c1ccc(NC(C)c2ccc3c(c2)CCC(=O)N3)nn1 (centres undefined) | 54.02
38 | COc1c(C)cnc(CSc2nnc(C)s2)c1C | 6.724
39 | NC(=O)C1CN(c2ccc3c(Cl)ccnc3c2F)CCO1 (centres undefined) | -12.11
40 | Cc1ccc2cc(CN(C)Cc3ncc[nH]3)c(=O)[nH]c2c1 | -0.6566
41 | Cc1cc(C)n(CC(C)NCCN2CCc3ccccc32)n1 (centres undefined) | 20.38
42 | COc1cc(C)nc(N2CCN(C(C)c3nc(C)no3)CC2)n1 (centres undefined) | -6.748
43 | CN(Cc1csc2ccccc12)C(=O)NC1CCS(=O)(=O)C1 (centres undefined) | -6.965
44 | CS(=O)(=O)N1CCOC2(CCCN(c3ncc(F)cn3)C2)C1 (centres undefined) | 0.4401
45 | CN1CCc2c(sc3c2C(=O)NC(/C=C/c2ccccc2)N3)C1 (centres undefined) | 102.8
46 | CCn1c(C2CCN(C(=O)COCC(F)(F)C(F)F)CC2)n[nH]c1=O | 14.31
47 | NS(=O)(=O)c1ccc(NCc2ccccc2F)cc1C(F)(F)F | -7.773
48 | CC(=O)NCCNC(=O)NCCCc1cccc(F)c1 | -6.354
49 | CC(C)C(=O)N1Cc2ccccc2CC2(CCCN2C)C1 (centres undefined) | 90.17
50 | Cc1ccc(C(=O)N2CCn3cnc(COCC4CC4)c3C2)cn1.O=C(O)C(F)(F)F | -1.031
51 | CN(C)[C@@H]1CCN(c2ncc(F)cn2)[C@H]1Cc1cccnc1.O=C(O)C(F)(F)F.O=C(O)C(F)(F)F | -4.235
52 | COCCN(CCOC)C(=O)c1cccc(Cn2nc(C)cc2C)c1 | -2.572

Row | SMILES | Percent Effect [%]
53 | Fc1cnc(N2CCn3c(CN4CCCC4)nnc3C2)nc1.O=C(O)C(F)(F)F | -4.314
54 | O=C(O)C(F)(F)F.c1ccc(Cn2cc3c(n2)C(COCC2CC2)OCC3)nc1 (centres undefined) | -17.74
55 | CC1=C[C@@H](CC#N)[C@H](C(C)C)C[C@H]1CC(=O)N1CCN(C)CC1 | 13.63
56 | CN1CCCN(C(=O)c2nnn(-c3ccc(C(F)(F)F)cc3)n2)CC1 | 20.55
57 | Cc1cnn(CC2CCCCN2c2nn3cc(C)nc3s2)c1 (centres undefined) | 94.21
58 | CCOc1ncccc1C(=O)N1CCCC(c2nccn2CCOC)C1 (centres undefined) | -5.342
59 | Cc1c[nH]nc1C1CCN(S(=O)(=O)N(C)C)CC1 | -12.28
60 | CC(C)(C)c1coc([C@@H]2COCCN2Cc2ccccc2)n1 | -6.681
61 | CN(C(=O)CN(Cc1cccc(O)c1)C1CCC(O)CC1)C1CC1 (centres undefined) | 2.382
62 | Cc1noc(C)c1CNC(=O)Nc1ccc(N2CCOC(C)C2)cc1 (centres undefined) | 95.8
63 | Cc1cc(=O)n(CC(=O)Nc2ccc(Cl)cc2)nc1C | -24.72
64 | COCCN1CCN(CCCc2nnnn2-c2ccccc2)CC1 | -6.154
65 | CC(=O)N1CCCC2(CN(Cc3ccc(F)cc3)CCO2)C1.O=C(O)C(F)(F)F (centres undefined) | -7.517
66 | COCCCN(Cc1cnc(C2CCCCC2)nc1)C1CCN(C)CC1 | 105.2
67 | CC(C)NC(=O)CC1COC2(CCN(Cc3cccnc3)CC2)C1.O=C(O)C(F)(F)F.O=C(O)C(F)(F)F (centres undefined) | 94.4
68 | Cc1nc(Nc2nccs2)cc(C2CCCN2C2CCOCC2)n1 (centres undefined) | -3.7
69 | Cc1nc(NC(=O)C(C)S(C)(=O)=O)sc1Cc1ccccc1F (centres undefined) | -3.086
70 | Cc1cc(C2CCC2)nc(N(C)Cc2cnccn2)n1 | -5.292
71 | CCNC(=O)c1nnn(Cc2ccccc2)c1OC | 0.7251
72 | CC1CCCN(c2ccccc2OCC(=O)NC2CC2)C1 (centres undefined) | -2.178
73 | O=C(O)C(F)(F)F.O=S(=O)(C1CC1)N1CC[C@H](OCC2CC2)[C@@H]1Cc1cccnc1 | -0.6171
74 | CCc1nc2n(n1)CC(NCc1cc(OC)c3c(c1)OCCO3)CC2 (centres undefined) | 96.75
75 | Cc1cc(C)c(Cn2cncn2)cc1CN1CCC(CN)C1 (centres undefined) | -0.9295
76 | COCc1nc2nc(O)c3c(n2n1)NC(=O)CC3c1ccc(SC)cc1 (centres undefined) | -7.854
77 | Cc1ccc(OC2(C(=O)O)CCN(C/C=C/c3ccco3)CC2)cn1 | 1.431
78 | Cc1nc(-c2cccc(N3CCC(N[C@@H]4CCOC4)CC3)c2)cs1 | 61.49

Row | SMILES | Percent Effect [%]
79 | CCn1nc2c(cc1=O)CN(CC1CCCCO1)CC2 (centres undefined) | -5.782
80 | O=C(c1cnc(NCc2cccnc2)c(Cl)c1)N1CCCCC1 | 2.275
81 | COc1ccc(F)cc1C[S+]([O-])CC(=O)NCc1ccccc1C (centres undefined) | 4.028
82 | COCCCN1CC2(CCCCN2C(C)=O)CC1=O (centres undefined) | 3.783
83 | Cc1cnn(CC(=O)N2CCC3(CCC(=O)N(CCCO)C3)CC2)c1 | -87.52
84 | CCn1cncc1CN1CCc2nc3sccc3c(=O)n2CC1 | 89.02
85 | Cn1cc(-c2ncnc3c2CCN(C(=O)N2CCOCC2)CC3)cn1 | -0.924
86 | N#Cc1cccnc1NCc1cccnc1N1CCC(C(N)=O)CC1 | -4.129
87 | COCCc1noc(CN2CCCC2Cn2cc(C)cn2)n1 (centres undefined) | 0.3604
88 | Cc1nc2cc(C3CCN(Cc4cccc(F)c4F)C3)nn2c(O)c1C.O=C(O)CC(O)(CC(=O)O)C(=O)O (centres undefined) | -10.9
89 | CC(C)CN1C(=O)C2(CCN(Cc3ccoc3)C2)c2ccccc21.O=C(O)C(F)(F)F (centres undefined) | 60.6
90 | CN1C(=O)C(c2cccnc2)CC12CCN(C(=O)c1cccn1C)CC2 (centres undefined) | -11.09
91 | c1cc(CCNc2ncnc3c2CCN(Cc2ccoc2)CC3)ccn1 | -12.64
92 | Cc1noc(C)c1CCCNC(=O)Nc1cccc([S+](C)[O-])c1 (centres undefined) | -8.91
93 | CCOc1cc(Cl)c(CN2CCC3(CCCNC3=O)C2)cc1OC (centres undefined) | 104.3
94 | CCSCCN1CCCN(S(C)(=O)=O)CC1 | 101
95 | O=C(c1ccncc1)N1CCC(Cc2cnc3[nH]ccc3c2)CC1 | 127.1
96 | CO[C@H]1CN(Cc2cccc(C#N)c2)[C@@H]2COC[C@H]12.O=C(O)C(F)(F)F | -6.68
97 | COc1ccc(Br)cc1CC(=O)N1CCCC1 | 26.87
98 | CCN1CCN(C(=O)c2ccc3c(c2)OCC(=O)N3)[C@H]2CS(=O)(=O)C[C@H]21 | -0.2208
99 | Cc1nc(C)n(CC2CN(c3ncccn3)Cc3nccn3C2)n1 (centres undefined) | 9.978
100 | O=C(NCCc1ccncc1)c1cccnc1OCC(F)(F)F | 113.2
101 | O=C(c1ccc2c(c1)CCO2)N1CCN(c2ccc(Cl)cn2)CC1 | 6.232
102 | CCN(CC)CCN(C)c1nc(-c2ccc(Cl)cc2)nc2c1CNC2 | -44.78
103 | O=C(N1CCc2ccccc2CC1)C1(O)Cc2ccccc2C1 | 1.099
104 | Cc1cc(CN2CCC3(CC2)CC(C(=O)O)N(C(=O)C2CC2)C3)oc1C (centres undefined) | -10.16
